According to PubChem BioAssay:
Inconclusive results are not listed. Calls of active or inactive are those of the source. Unless noted, cut-off not given; nearly all actives show AC50 up to about 26 µM.

System: Aerobactin synthetase IucA (Klebsiella pneumoniae)
Test: inhibition of K. pneumoniae IucA enzyme – biochemical, Tocris library, absorbance (AID 1345561; call rule not given here;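 further: 100% = enzyme without compound and 0% = no enzyme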)
Settings: purified IucA enzyme assay, absorbance (OD) read-out; active compounds read low; concentration not given here

Row | SMILES | remaining activity
1 | COc1cccc(OC)c1OCCNCC1COc2ccccc2O1 (stereo not given) | 108% (inactive)
2 | O=C(O)C1=CCNCC1 | 102% (inactive)
3 | COc1cc2c(c(OC)c1OC)-c1ccc(OC)c(=O)cc1C(NC(C)=O)CC2 (stereo not given) | 109% (inactive)
4 | O=C(O)c1c2ccccc2cc2ccccc12 | 101% (inactive)
5 | CCCn1c(=O)c2[nH]c(C3CCCC3)nc2n(CCC)c1=O | 119% (inactive)
6 | C=C1C(=O)O[C@H]2[C@H]1CC/C(C)=C/CC[C@@]1(C)O[C@@H]21 | 83.6% (inactive)
7 | O=C(O)C1=CCCNC1 | 107% (inactive)
8 | O=C(O)Cc1nn(Cc2ccc(Br)cc2F)c(=O)c2ccccc12 | 92.7% (inactive)
9 | O=C(/C=C/c1ccc(O)c(O)c1)O[C@H](Cc1ccc(O)c(O)c1)C(=O)O | 105% (inactive)
10 | O=C(O)c1cc(=O)c2ccc(Cl)cc2[nH]1 | 104% (inactive)
11 | O=C(O)c1cc(=O)c2ccccc2[nH]1 | 94.6% (inactive)
12 | CC(C)C[C@H]1C(=O)N2CCC[C@H]2[C@]2(O)O[C@](NC(=O)[C@@H]3C=C4c5cccc6[nH]c(Br)c(c56)C[C@H]4N(C)C3)(C(C)C)C(=O)N12 | 93.8% (inactive)

System: not listed separately
Test: viability loss in pontine glioma line – cell-based, SU-DIPG-XVII, MIPE5.0, CellTiter-Glo, qHTS, dose response (AID 1347060);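 on AC50: cells exposed to compound for 48 hours before viability readout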
Settings: CellTiter-Glo ATP luminescence

Row | SMILES | AC50 | outcome
13 | COc1cc([C@@H]2c3cc4c(cc3[C@H](O)[C@H]3COC(=O)[C@@H]23)OCO4)cc(OC)c1OC | 525 nM (active) | 
14 | COc1ccc([C@@H]2CC(=O)c3c(O)cc(O[C@@H]4O[C@H](CO[C@@H]5O[C@@H](C)[C@H](O)[C@@H](O)[C@H]5O)[C@@H](O)[C@H](O)[C@H]4O)cc3O2)cc1O |  | inactive
15 | C[C@H]1O[C@@H](O[C@H]2[C@@H](O)C[C@H](O[C@H]3[C@@H](O)C[C@H](O[C@H]4CC[C@@]5(C)[C@H](CC[C@@H]6[C@@H]5C[C@@H](O)[C@]5(C)[C@@H](C7=CC(=O)OC7)CC[C@]65O)C4)O[C@@H]3C)O[C@@H]2C)C[C@H](O)[C@@H]1O | 166 nM (active) | 
16 | C=C1CC[C@@H]2[C@](C)(CO)[C@H](O)CC[C@@]2(C)[C@@H]1C/C=C1/C(=O)OC[C@H]1O | 16600 nM (active) | 
17 | CN[C@H](CC(C)C)C(=O)N[C@H]1C(=O)N[C@@H](CC(N)=O)C(=O)N[C@H]2C(=O)N[C@H]3C(=O)N[C@H](C(=O)N[C@H](C(=O)O)c4cc(O)cc(O)c4-c4cc3ccc4O)[C@H](O)c3ccc(c(Cl)c3)Oc3cc2cc(c3O[C@@H]2O[C@H](CO)[C@@H](O)[C@H](O)[C@H]2O[C@H]2C[C@](C)(N)[C@H](O)[C@H](C)O2)Oc2ccc(cc2Cl)[C@H]1O |  | inactive
18 | C=C(C)[C@@H]1CC[C@]2(C(=O)O)CC[C@]3(C)[C@H](CC[C@@H]4[C@@]5(C)CC[C@H](O)C(C)(C)[C@@H]5CC[C@]43C)[C@@H]12 | 20900 nM (active) | 
19 | C[C@@H]1[C@H](O)[C@@H](C)/C=C/C=C/C=C/C=C/C=C/C=C/C=C/[C@H](O[C@@H]2O[C@H](C)[C@@H](O)[C@H](N)[C@@H]2O)C[C@@H]2O[C@](O)(C[C@@H](O)C[C@@H](O)[C@H](O)CC[C@@H](O)C[C@@H](O)CC(=O)O[C@H]1C)C[C@H](O)[C@H]2C(=O)O |  | inactive
20 | COc1ccc(-c2cc(=O)c3c(O)cc(O[C@@H]4O[C@H](CO[C@@H]5O[C@@H](C)[C@H](O)[C@@H](O)[C@H]5O)[C@@H](O)[C@H](O)[C@H]4O)cc3o2)cc1O |  | inactive
21 | CC(C)(O)CC[C@@H](O)[C@](C)(O)[C@H]1CC[C@@]2(O)C3=CC(=O)[C@@H]4C[C@@H](O)[C@@H](O)C[C@]4(C)[C@H]3CC[C@]12C |  | inactive
22 | COc1cc([C@@H]2c3cc4c(cc3[C@@H](O[C@@H]3O[C@@H]5CO[C@@H](c6cccs6)O[C@H]5[C@H](O)[C@H]3O)[C@H]3COC(=O)[C@H]23)OCO4)cc(OC)c1O | 332 nM (active) | 
23 | COc1cc(NS(C)(=O)=O)ccc1Nc1c2ccccc2nc2ccccc12 | 934 nM (active) | 
24 | CC(C)(S)[C@@H](N)C(=O)O |  | inactive
25 | C[C@H](CCC(=O)O)[C@H]1CC[C@H]2[C@@H]3[C@H](O)C[C@@H]4C[C@H](O)CC[C@]4(C)[C@H]3CC[C@]12C |  | inactive
26 | CCC(=O)NCC[C@@H]1CCc2ccc3c(c21)CCO3 |  | inactive
27 | CCC[C@@H]1C[C@@H](C(=O)N[C@@H]([C@H]2O[C@H](SC)[C@H](O)[C@@H](O)[C@H]2O)[C@H](C)Cl)N(C)C1 |  | inactive
28 | CC[C@@]1(O)C[C@H](O[C@H]2C[C@H](N(C)C)[C@H](O[C@H]3C[C@H](O)[C@H](O[C@H]4CCC(=O)[C@H](C)O4)[C@H](C)O3)[C@H](C)O2)c2c(cc3c(c2O)C(=O)c2c(O)cccc2C3=O)[C@H]1C(=O)OC | 14800 nM (active) | 
29 | N=c1ccn2c(n1)O[C@H]1[C@H](O)[C@@H](CO)O[C@H]12 | 1180 nM (active) | 
30 | CC1(C)[C@@H](O)CC[C@]2(C)[C@H]3C(=O)C=C4[C@@H]5C[C@@](C)(C(=O)O)CC[C@]5(C)CC[C@@]4(C)[C@]3(C)CC[C@@H]12 |  | inactive
